Screening results deposited in PubChem by National Center for Advancing Translational Sciences (NCATS).
IL1B secr inh = blocks inflammasome-driven IL-1 beta release; THP-1 LPS/ATP IL-1B secretion, AlphaLISA, 16 h; stronger effect = lower value; activity change, % at 57.5 µM; 4.7% of 360,000 active; AID 743279; in the data active = activity change below about -50%; inconclusive = mostly about -30% to -49%
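Secreted IL-1B measured by AlphaLISA bead assay after 16 h compound exposure of THP-1 cells; compounds (final up to 57.5 uM) added 1 h before LPS (250 ng/mL) and ATP (1.25 mM) stimulation; lower signal means less secretion.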
TDP1 cell noCPT = qHTS for Inhibitors of human tyrosyl-DNA phosphodiesterase 1 (TDP1): qHTS in cells in absence of CPT. Potency, µM (series often up to 46.2 µM), for inactives: top-dose activity change, negative = growth inhibition, actives largely listed as inhibitors. 15% of 420,000 active. AID 686978, 2013. DT40 Tdp1-/- hTDP1 cells, no CPT, ATP luminescence, 48 h; note: potency is the fitted concentration of half-maximal effect; nearly all actives have a fitted effect of over 55% in size
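Growth of hTDP1-complemented DT40 Tdp1-knockout cells is measured by ATP luminescence after at least 48 hr compound exposure at 37 °C, with DMSO substituting for the 20 nM CPT used in the parallel screen.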
HT1080 IDH1KD tx = kills HT-1080 cells with IDH1 knockdown; HT-1080 IDH1 knockdown viability, ATP luminescence, 48 h; AID 686971; 2% of 360,000 active; Potency, µM (series often up to 46.1 µM), inactives show at the top dose activity, negative = toxicity, most hits filed as cytotoxic;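 note: potency is the fitted concentration of half-maximal effect; 0% = DMSO wells and -100% = cell-free medium wells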
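HT-1080-IDH1KD cells (IDH1 knocked down), 750/well in RPMI with 5% FBS, treated with compound 48 h at 37 degrees C. Viability by CellTiter-Glo luminescence, normalised to DMSO and no-cell wells; concentration-response curves classed.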
HT1080NT lethal = kills 2HG-producing HT-1080-NT fibrosarcoma cells; HT-1080-NT fibrosarcoma viability, CellTiter-Glo ATP luminescence, 48 h; Potency, µM (highest dose often 46.1 µM), inactives show at the top dose activity, negative = less viability, actives largely listed as cytotoxic; 1.6% of 360,000 active; AID 686970;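 note: NT is the 2HG producing partner of a matched IDH1 knockdown line; potency is the fitted concentration of half-maximal effect; 0% = DMSO-treated cells and -100% = media-only wells without cells; nearly all actives have a fitted effect of over 55% in size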
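Fibrosarcoma NT cells, 750 per well in 5% FBS RPMI, were exposed to compound for 48 hours. Viability: CellTiter-Glo luminescence.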
TDP1 cell CPT = DT40-hTDP1 cell growth loss with CPT. 12% of 420,000 active. chicken DT40 Tdp1-/-;hTDP1 cells + 20 nM CPT, ATP luminescence, 48 h. AID 686979. Potency, µM (highest dose often 46.2 µM), without a hit: at the highest dose activity change, negative = growth inhibition, usual class: inhibitors; note: potency is the fitted concentration of half-maximal effect; nearly all actives have a fitted effect of over 55% in size
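Cell growth measured by CellTiter-Glo luminescence after a minimum 48 h, 37 C compound exposure with 20 nM CPT in Tdp1-knockout DT40 cells stably expressing hTDP1, seeded 400/well; qHTS titration format.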
12-LOX inh = inhibitors of human 12S-lipoxygenase ALOX12. P18054. purified 12hLO, xylenol orange hydroperoxide absorbance. Potency, µM (series often up to 108 µM), without a hit: at the highest dose activity change, negative = inhibition, hits mostly inhibitors. 1.1% of 580,000 active; note: potency is the fitted concentration of half-maximal effect
Target sequence (P18054 whole entry, looked up): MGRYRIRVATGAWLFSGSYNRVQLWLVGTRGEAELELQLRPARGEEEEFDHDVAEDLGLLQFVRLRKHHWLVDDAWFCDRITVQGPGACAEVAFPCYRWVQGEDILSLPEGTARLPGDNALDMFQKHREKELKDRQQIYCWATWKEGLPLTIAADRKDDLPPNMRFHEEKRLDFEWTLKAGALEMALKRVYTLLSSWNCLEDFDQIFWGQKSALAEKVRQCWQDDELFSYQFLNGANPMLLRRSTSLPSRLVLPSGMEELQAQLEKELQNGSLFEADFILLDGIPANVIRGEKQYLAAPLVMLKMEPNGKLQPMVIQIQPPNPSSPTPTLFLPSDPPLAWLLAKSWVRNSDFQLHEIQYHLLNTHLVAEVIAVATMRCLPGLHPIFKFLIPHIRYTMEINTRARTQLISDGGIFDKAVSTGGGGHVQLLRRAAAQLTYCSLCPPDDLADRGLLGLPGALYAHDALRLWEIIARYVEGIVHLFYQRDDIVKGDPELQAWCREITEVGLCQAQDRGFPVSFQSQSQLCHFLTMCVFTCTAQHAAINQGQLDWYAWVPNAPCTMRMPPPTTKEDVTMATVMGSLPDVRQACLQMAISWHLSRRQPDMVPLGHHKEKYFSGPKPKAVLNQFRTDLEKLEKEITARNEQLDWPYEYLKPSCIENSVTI
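Hydroperoxide product was detected by ferrous iron/xylenol orange as the 573 to 405 nm absorbance ratio. Arachidonic acid at 40 uM (final) was turned over for 30 min at room temperature by 150 nM human 12hLO, pH 7.0 Hepes buffer, after 15 min compound preincubation.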
Active calls of the source: *; ? = inconclusive; . = no result given. The full list was thinned out, with hits kept by preference. Unless noted, calls come from the whole dose curve; as a rule, active = well fitted curve in the direction sought with a large enough effect; inconclusive = small, poorly fitted or top-dose-only effect, or another doubt; inactive = no such curve, though single readings can be large; an effect the other way counts as inactive or inconclusive. Unless noted, % is set by controls: 0 for no effect and ±100 for the full control effect.

SMILES	IL1B secr inh	TDP1 cell noCPT	HT1080 IDH1KD tx	HT1080NT lethal	TDP1 cell CPT	12-LOX inh
CCNc1nc(C#N)nc(N2CCOCC2)n1	.	13µM*	.	.	?	.
CC1=CC(C)C(C2OCC3(CO2)C(C)C=C(C)CC3C)C(C)C1 (configuration not stated)	.	.	.	.	.	5%
C=Cc1ccc(Cn2nc(-c3ccc(C)c(S(=O)(=O)N(CC)CC)c3)ccc2=O)cc1	.	?	.	.	16µM*	4%
COc1ccc(Oc2ccc(/C=C/C(=O)c3ccc(O)cc3)cc2[N+](=O)[O-])cc1	-100*	15µM*	?	23µM*	?	-4%
Cc1c(C#N)c(N)nc2c3c(sc12)NC(=O)CC3c1ccc(Cl)cc1 (configuration not stated)	28	?	16µM*	21µM*	?	?
Cc1ccc(S(=O)(=O)N(C)C[C@H]2Oc3ccc(NC(=O)C4CCCCC4)cc3C(=O)N([C@H](C)CO)C[C@H]2C)cc1	-69*	21µM*	?	?	26µM*	?
CCOC(=O)CSC1=N/C(=C\c2ccc(OC)c(OC)c2)C(=O)N1C	-19	?	-2%	1%	26µM*	-11%
CCc1ccc(NC(=O)c2cnc(N3CCN(c4ccccn4)CC3)c3ccccc23)cc1	-19	6.5µM*	-11%	-1%	7.3µM*	-22%
COc1ccc(-c2noc(COC(=O)C3=CN(C)S(=O)(=O)N=C3C)n2)cc1	.	.	.	.	.	49%
CC1(C)Cc2nc3sc4c(=O)[nH]cnc4c3cc2CS1	?	?	0%	-2%	?	0%
NC(=O)c1ccc2c(c1)-c1ccccc1C2=O	.	.	.	.	.	-5%
Cc1ccc(S(=O)(=O)NN=Cc2ccco2)cc1	-13	-4%	10%	11%	3%	-26%
O=C(OCC(=O)c1ccc[nH]1)c1ccc(S(=O)(=O)Nc2ccccc2)cc1	.	.	.	.	.	3%
Cc1ccc(-c2csc3ncnc(-n4cnc5ccccc54)c23)cc1	?	18µM*	21µM*	16µM*	?	-19%
COc1ccccc1NC(=S)NCc1ccccc1	-2	-5%	16%	6%	-27%	?
O=C(Cn1ncc2c1-c1ccccc1OC2)N1CCN(c2ccccc2F)CC1	.	18µM*	.	.	?	-3%
O=c1[nH]c2c(s1)C(c1ccc(O)cc1)C1C3CCC(C3)C1S2 (configuration not stated)	78	?	0%	3%	-18%	45µM*
CCN(CC(=O)Nc1cc(S(=O)(=O)N2CCOCC2)ccc1C)Cc1ccccc1	-4	13µM*	3%	12%	16µM*	-7%
Cc1nn(C)cc1C(C)NC(=O)c1cc(COc2c(F)cccc2F)on1 (configuration not stated)	-25	9%	14%	15%	-28%	-2%
COc1ccc(C(=O)N2CCC(n3cc(-c4nc(C)no4)nn3)CC2)cc1F	.	.	.	.	.	7%
COc1ccc(OCCNC(=O)c2ccccc2OCC(=O)Nc2ccc(NC(C)=O)cc2)cc1	3	15µM*	-3%	-9%	18µM*	-4%
COc1ccc(/C=N/N(c2ccccc2)c2ccccc2)cc1O	-25	5%	-6%	-1%	-2%	?
CCOC(=O)C1=CCN(S(=O)(=O)c2ccccc2Cl)C1c1ccccc1 (configuration not stated)	42	23µM*	-15%	-11%	?	-23%
CC(NC(=O)CSc1nnc(N2CCOCC2)n1-c1ccccc1)c1cc2ccccc2o1 (configuration not stated)	.	.	.	.	.	21%
